GC-A act = GC-A (human) enzyme activation. activation, % at 10 µM. HEK293 GC-A cells, cGMP TR-FRET, EC30 ANP; 0% at EC30 ANP, 100% saturating ANP. 370,000 compounds, 0.14% hits. AID 1671463; in the data active means activation above about 40%
Neddylation inh = cullin neddylation inhibition; 360,000 compounds, 0.58% hits; TR-FRET cullin neddylation, biochemical; inhibition, % at 25 µM; P61081+Q13564; in the data active means inhibition above about 36%
NadD block = NadD (S. aureus) enzyme inhibition; purified NadD enzyme, colorimetric absorbance read-out; inhibition, % at 20 µM; 360,000 compounds, 0.78% hits; AID 602399; in the data active means inhibition above about 26%
GC-B act = GC-B (human) receptor activation | P20594 | activation, % at 10 µM | HEK293-GC-B cells, CNP EC30, cGMP TR-FRET; 0% at EC30 CNP, 100% saturating CNP | 370,000 compounds, 0.11% hits;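 active means activation at 10 µM reaching about 35% in either raw or pattern-adjusted values, limit read from the data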
Target sequence (P20594 whole entry, looked up): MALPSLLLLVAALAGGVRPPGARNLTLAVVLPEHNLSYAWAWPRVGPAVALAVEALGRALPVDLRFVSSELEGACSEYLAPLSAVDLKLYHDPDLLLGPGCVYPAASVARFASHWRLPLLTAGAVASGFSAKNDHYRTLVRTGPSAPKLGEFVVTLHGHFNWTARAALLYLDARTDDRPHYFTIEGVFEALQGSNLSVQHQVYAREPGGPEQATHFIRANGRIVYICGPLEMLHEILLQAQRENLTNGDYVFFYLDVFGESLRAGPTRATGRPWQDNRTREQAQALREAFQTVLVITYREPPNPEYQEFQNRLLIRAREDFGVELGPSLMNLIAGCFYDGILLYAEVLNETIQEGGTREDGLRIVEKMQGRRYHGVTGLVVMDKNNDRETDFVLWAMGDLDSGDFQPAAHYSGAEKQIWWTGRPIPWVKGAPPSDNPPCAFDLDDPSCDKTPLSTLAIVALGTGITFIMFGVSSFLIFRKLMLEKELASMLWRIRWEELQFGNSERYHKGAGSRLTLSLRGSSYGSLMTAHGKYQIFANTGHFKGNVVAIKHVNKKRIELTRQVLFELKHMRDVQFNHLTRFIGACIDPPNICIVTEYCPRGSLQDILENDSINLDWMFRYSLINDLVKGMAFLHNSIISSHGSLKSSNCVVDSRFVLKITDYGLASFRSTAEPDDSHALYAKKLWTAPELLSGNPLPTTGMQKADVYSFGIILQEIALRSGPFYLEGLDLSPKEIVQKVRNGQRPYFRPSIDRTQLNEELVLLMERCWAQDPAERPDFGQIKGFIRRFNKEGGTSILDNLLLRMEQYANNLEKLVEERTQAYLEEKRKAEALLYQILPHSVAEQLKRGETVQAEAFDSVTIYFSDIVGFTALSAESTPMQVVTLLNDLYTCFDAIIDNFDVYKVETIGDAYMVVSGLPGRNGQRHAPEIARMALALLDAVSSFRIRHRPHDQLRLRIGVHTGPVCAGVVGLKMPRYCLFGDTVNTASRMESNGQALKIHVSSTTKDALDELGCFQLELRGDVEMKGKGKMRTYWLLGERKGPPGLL
NadD conf = confirmation of Staphylococcus aureus NadD inhibitors. shares compounds with NadD block. purified S. aureus NadD, colorimetric enzyme assay. inhibition, % at 20 µM. 2,000 compounds, 13% hits. AID 624309; in the data active means inhibition mostly above about 42%, no sharp cut-off; inactive means mostly below about 42%
Numbers stand for hits; ! = not active in a repeat. An excerpt weighted towards active compounds, which were near 1.5% of everything screened.

Results for CCN1Cc2nnn(Cc3ccccc3)c2-c2cc(N3CCCC3)ccc2S1(=O)=O ?
GC-A act: inactive; GC-B act: inactive

How did CN(C)CCCN(C(=O)c1ccc(S(=O)(=O)N2CCc3ccccc32)cc1)c1nc2ccc(Cl)cc2s1 do in these assays?
GC-A act: inactive; Neddylation inh: inactive; NadD block: 52; GC-B act: inactive; NadD conf: inactive

What do the screens show for `COc1ccc(NS(=O)(=O)c2ccc(NC(=S)NC(=O)/C=C/c3ccccc3)cc2)nn1`?
GC-A act: inactive; Neddylation inh: inactive; NadD block: 48; GC-B act: inactive; NadD conf: 54

How did CC(=O)N[C@@H]1C[C@@H]2O[C@H](CO)CC[C@@H]2O[C@@H]1CCc1ccc(C#CC2(O)CCCC2)cc1 do in these assays?
GC-A act: inactive; GC-B act: inactive

What do the screens show for `Cc1ccc([N+](=O)[O-])cc1S(=O)(=O)Nc1ccc(-c2ccc(N3CCCC3)nn2)cc1`?
GC-A act: inactive; Neddylation inh: inactive; NadD block: 38; GC-B act: inactive; NadD conf: inactive

What do the screens show for `Cc1noc(C)c1S(=O)(=O)N1CCCc2nc(-c3ccc(F)cc3)ccc21`?
GC-A act: inactive; GC-B act: inactive

What do the screens show for `O=C(Nc1cccc(N=Cc2cc(Br)cc(Br)c2O)c1)c1ccco1`?
GC-A act: inactive; Neddylation inh: inactive; NadD block: 41; GC-B act: inactive; NadD conf: inactive

Results for Cc1ccc(/C=N/NC(=O)CSc2nc3ccccc3c(=O)n2-c2ccccc2)s1 ?
GC-A act: inactive; Neddylation inh: inactive; NadD block: inactive; GC-B act: inactive

Results for COC1=C[C@H](C(=O)NCc2ccccn2)[C@H](C)[C@@H](c2ccccc2)CC1=O ?
GC-A act: inactive; GC-B act: inactive

How did CCCC[C@H]1C2CC(OC(=O)Nc3ccc(Cl)cc3)C(C2)[C@H]2CCCCN21 (some centres not stated) do in these assays?
GC-A act: inactive; GC-B act: inactive

Results for CC1CC(C)CN(C(=O)c2ccc3c(=O)n(Cc4ccc5c(c4)OCO5)c(=S)[nH]c3c2)C1 (configuration not stated) ?
GC-A act: inactive; Neddylation inh: inactive; NadD block: 32; GC-B act: inactive; NadD conf: inactive

What do the screens show for `Cc1ccc(C)c(Cn2nnc3c(=O)[nH]c(C4CCN(S(=O)(=O)c5ccc(S(=O)(=O)N(C)C)cc5)CC4)nc32)c1`?
GC-A act: inactive; Neddylation inh: inactive; NadD block: 46.3; GC-B act: inactive; NadD conf: inactive

Results for O=C(NCc1ccco1)O[C@@H]1CC[C@@]23CCCN2C(=O)CCC[C@H]3C1 ?
GC-A act: inactive; GC-B act: inactive

Results for COc1cc(OC)cc(C(=O)Oc2ccc(/C=N/Nc3nc4ccccc4s3)cc2OC)c1 ?
GC-A act: inactive; Neddylation inh: inactive; NadD block: 37; GC-B act: inactive; NadD conf: inactive

Results for Cc1cc(=O)oc2cc(OCC(=O)NC3(C#N)CCCCC3)ccc12 ?
GC-A act: inactive; NadD block: inactive; GC-B act: inactive

What do the screens show for `COc1cc(/C=C2\SC(=O)N(c3cccc(Cl)c3)C2=O)cc([N+](=O)[O-])c1O`?
GC-A act: inactive; Neddylation inh: inactive; NadD block: 26; GC-B act: inactive; NadD conf: inactive

How did Cc1ccc(S(=O)(=O)N2CCCC(c3nc4c(nnn4Cc4ccc5c(c4)OCCO5)c(=O)[nH]3)C2)cc1 (configuration not stated) do in these assays?
GC-A act: inactive; Neddylation inh: inactive; NadD block: 37.1; GC-B act: inactive; NadD conf: inactive

What do the screens show for `O=C(CN1CCN(Cc2ccccc2Cl)CC1)N/N=C\c1ccccc1F`?
GC-A act: inactive; GC-B act: inactive

What do the screens show for `C=CCOC(=O)N[C@@H](c1coc2ccccc2c1=O)[C@@H](C)/C=C/CC(=O)OC`?
GC-A act: inactive; GC-B act: inactive

Results for CCOc1ccc(-c2nnc(NC(=O)c3ccc(OCC(C)C)c(OC)c3)o2)cc1 ?
GC-A act: inactive; Neddylation inh: inactive; NadD block: 37; GC-B act: inactive; NadD conf: inactive

Results for COC(=O)c1ccccc1NC(=O)NCC1CCN(Cc2ccc(OC)cc2)CC1 ?
GC-A act: inactive; GC-B act: inactive

What do the screens show for `CCOc1ccc(/C=C/C(=O)c2cc(Br)ccc(=O)c2O)cc1`?
GC-A act: inactive; Neddylation inh: inactive; NadD block: 32; GC-B act: inactive; NadD conf: inactive

How did c1ccc(-c2cc(-c3nnc4n3N=C(c3ccc5ccccc5c3)CS4)[nH]n2)cc1 do in these assays?
GC-A act: inactive; Neddylation inh: inactive; NadD block: 55; GC-B act: inactive; NadD conf: inactive

What do the screens show for `Cc1cc(C)c2c(n1)sc1c(=O)[nH]c(SCc3ccccc3)nc12`?
GC-A act: inactive; Neddylation inh: inactive; NadD block: 29; GC-B act: inactive; NadD conf: inactive

Results for CCOC(=O)CNC(=O)CSc1nnc(-c2ccccc2)n1CC ?
GC-A act: inactive; GC-B act: inactive

What do the screens show for `Nn1c(SCC(=O)Nc2ccc(OCc3ccccc3)cc2)nnc1-c1cc(-c2ccccc2)n[nH]1`?
GC-A act: inactive; GC-B act: inactive

How did Cc1ccc(-c2cc(N)n3nc(-c4ccc(C)cc4)cc3n2)cc1 do in these assays?
GC-A act: inactive; NadD block: inactive; GC-B act: inactive

Results for Cc1cccn2c(=O)c3cc(C#N)c(=NC(=O)c4ccccc4)n(Cc4ccco4)c3nc12 ?
GC-A act: inactive; NadD block: 32.0!; GC-B act: inactive; NadD conf: inactive

What do the screens show for `O=[N+]([O-])c1ccccc1S(=O)(=O)Nc1cccc(-c2ccc(N3CCCC3)nn2)c1`?
GC-A act: inactive; Neddylation inh: inactive; NadD block: inactive; GC-B act: inactive

Assay outcomes (PubChem BioAssay)
